From PubChem BioAssay (EPA / NIEHS)
Inconclusive results are not listed. The source holds several records for some structures; these can differ, active in one and inactive in another. Calls of active or inactive are those of the source. The calls were made as follows, unless noted: active = hit-call score of the fitted dose curve at least 0.9, where 1 is the maximum; inactive = score below 0.9.

Tests used:
[1] = biological target: Estrogen-related receptor gamma (Homo sapiens) (UniProt P62508); assay: ATG_ERRg_TRANS: Attagene TRANS-FACTORIAL HepG2 Assay for human Estrogen-Related Receptor gamma (ERRg) (AID 2282977; active = hit-call score of the fitted dose curve at least 0.9, where 1 is the maximum;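 also: hits increase reporter signal over DMSO so potencies reflect activators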); settings: HepG2 Attagene TRANS reporter, ERRg transactivation
Method in brief: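 HepG2 cells transiently transfected with multiplexed GAL4-UAS reporter units driven by chimeric NR-Gal4 proteins; 24 h exposure. Reporter mRNA quantified by RT-PCR, fluorescent labelling, HpaI digestion and capillary electrophoresis; gain of signal vs DMSO.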

[2] = biological target: Oxysterols receptor LXR-alpha (Homo sapiens) (UniProt Q13133); assay: ATG_LXRa_TRANS: Attagene TRANS-FACTORIAL HepG2 Assay for human Liver X Receptor alpha (LXRa) (AID 2282980; active = hit-call score of the fitted dose curve at least 0.9, where 1 is the maximum); settings: HepG2 Attagene TRANS reporter, LXRa transactivation
Method in brief: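 HepG2 cells were transiently transfected with multiplexed reporter units driven by chimeric LXRa–GAL4 fusion proteins, then dosed for 24 h. Reporter mRNA was quantified by RT-PCR, fluorescent labelling and capillary electrophoresis; gain of signal fitted against DMSO baseline.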

[3] = biological target: Oxysterols receptor LXR-beta (Homo sapiens) (UniProt P55055); assay: ATG_LXRb_TRANS: Attagene TRANS-FACTORIAL HepG2 Assay for human Liver X Receptor beta (LXRb) (AID 2282981; active = hit-call score of the fitted dose curve at least 0.9, where 1 is the maximum); settings: HepG2 Attagene TRANS GAL4-LXRb reporter, mRNA
Method in brief: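 Transient transfection HepG2 (multiplexed RTUs, GAL4-UAS); NR-Gal4 chimera; 24 h exposure; RNA → RT-PCR → 6-FAM primer extension → HpaI → CE; increase vs DMSO.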

[4] = ATG_M_32_TRANS: Attagene TRANS-FACTORIAL HepG2 Assay for M32 Transcription Factor (Internal Marker) (AID 2282984; active = hit-call score of the fitted dose curve at least 0.9, where 1 is the maximum); settings: HepG2 Attagene TRANS M32 internal marker reporter
Method in brief: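 Measures reporter mRNA induction in human HepG2 liver cells after 24 h chemical treatment. Transcripts from transiently transfected GAL4-UAS reporter units are amplified, fluorescently labelled and sized by capillary electrophoresis; gain of signal relative to DMSO.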

[5] = biological target: Nuclear receptor subfamily 4 group A member 2 (Homo sapiens) (UniProt P43354); assay: ATG_NURR1_TRANS: Attagene TRANS-FACTORIAL HepG2 Assay for human Nuclear Receptor Related Protein 1 (NURR1) (AID 2282985; active = hit-call score of the fitted dose curve at least 0.9, where 1 is the maximum); settings: HepG2 Attagene TRANS reporter, mRNA readout
Method in brief: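 Transient transfection of HepG2, human liver cells, with multiple GAL4-UAS reporter transcription units. Cells dosed 24 h, RNA isolated, reverse-transcribed, PCR-amplified, FAM-labelled, HpaI-digested, sized by capillary electrophoresis. DMSO served as negative control.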

[6] = biological target: Transcriptional activator Myb (Homo sapiens) (UniProt P10242); assay: ATG_Myb_CIS: Attagene CIS-FACTORIAL HepG2 Assay for human Myeloblastosis (Myb) Proto-Oncogene Transcription Factor (AID 2282986); settings: HepG2 Attagene CIS-FACTORIAL Myb reporter transcription; actives raise or lower the signal
Method in brief: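 Multiplexed cis-reporter system in HepG2: transient transfection, 24 h treatment, mRNA readout by RT-PCR and capillary electrophoresis. Both increases and decreases are scored versus DMSO negative control.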

[7] = ATG_NFI_CIS: Attagene CIS-FACTORIAL HepG2 Assay for human Nuclear Factor I (NFI) (AID 2282989); settings: HepG2 cis-regulatory reporter, NFI response element transcription; actives raise or lower the signal
Method in brief: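 Transfected HepG2 liver cells, exposed 24 h, supplied total RNA for oligo(dT) reverse transcription and reporter-specific PCR. Labelled, HpaI-cut fragments were sized by capillary electrophoresis; DMSO set the baseline for bidirectional fitting.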

[8] = biological target: Myc proto-oncogene protein (Homo sapiens) (UniProt P01106); assay: ATG_Myc_CIS: Attagene CIS-FACTORIAL HepG2 Assay for human Myelocytomatosis (Myc) Proto-Oncogene Transcription Factor (AID 2282990); settings: HepG2, Attagene cis-reporter transcription factor activity; actives raise or lower the signal
Method in brief: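 HepG2, transient MRTU transfection (cis promoters, endogenous TFs); 24 h dosing; TriZol RNA → oligo(dT) RT → PCR → 6-FAM primer extension → HpaI cut → CE. Bidirectional fit vs DMSO.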

[9] = ATG_NRF2_ARE_CIS: Attagene CIS-FACTORIAL HepG2 Assay for human Nuclear Factor Erythroid 2 Related Factor 2 (NFR2) response to Antioxidant Response Elements (ARE) (AID 2282992); settings: HepG2 Attagene ARE/NRF2 reporter, transcription factor activity; actives raise or lower the signal;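 as to AC50: reporter mRNA level measured by RT-PCR and capillary electrophoresis fluorescence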
Method in brief: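 Cis-factorial assay: transfected HepG2 reporter library, 24 h dosing, mRNA readout via RT-PCR/CE; DMSO-referenced bidirectional analysis.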

[10] = ATG_Oct_MLP_CIS: Attagene CIS-FACTORIAL HepG2 Assay for human Octamer-Binding Transcription Factor (Oct) (AID 2282993); settings: HepG2 Attagene cis-factorial Oct reporter, mRNA; actives raise or lower the signal
Method in brief: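 Using HepG2 cells bearing transfected cis-reporter constructs, mRNA induction was read after 24 h by fluorescent RT-PCR and capillary electrophoresis, with DMSO defining baseline for gain- or loss-of-signal fits.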

[11] = biological target: Cellular tumor antigen p53 (Homo sapiens) (UniProt P04637); assay: ATG_p53_CIS: Attagene CIS-FACTORIAL HepG2 Assay for human p53 Transcription Factor (AID 2282994); settings: HepG2 p53 cis-element reporter, Attagene mRNA; actives raise or lower the signal
Method in brief: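 Using HepG2 hepatoma cells carrying cis-acting multiplexed reporters, mRNA induction is detected after a 24 h exposure. Gain- and loss-of-signal responses are fitted relative to DMSO-treated cells.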

[12] = biological target: Nuclear respiratory factor 1 (Homo sapiens) (UniProt Q16656); assay: ATG_NRF1_CIS: Attagene CIS-FACTORIAL HepG2 Assay for human Nuclear Respiratory Factor 1 (NRF1) Orphan Gene (AID 2282987); settings: HepG2 NRF1 cis-element reporter, Attagene multiplex; actives raise or lower the signal
Method in brief: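 Endogenous factor activity was captured via cis-element-driven reporter transcripts in HepG2 cells. Following 24 h chemical treatment, transcripts were quantified by RT-PCR and capillary electrophoresis.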

[13] = ATG_NF_kB_CIS: Attagene CIS-FACTORIAL HepG2 Assay for human Nuclear Factor Kappa B (NF-kB) (AID 2282991); settings: HepG2 Attagene cis-factorial NF-kB reporter mRNA; actives raise or lower the signal
Method in brief: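 After 24 h compound incubation, transfected HepG2 cells yield total RNA; reporter cDNA is PCR-amplified, end-labelled with 6-FAM, HpaI-digested and analysed on a genetic analyser. Endogenous factor activity, DMSO-referenced bidirectional fit.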

[14] = biological target: Glucocorticoid receptor (Homo sapiens) (UniProt P04150); assay: ATG_GR_TRANS: Attagene TRANS-FACTORIAL HepG2 Assay for human Glucocorticoid Receptor (GR) (AID 2282978; active = hit-call score of the fitted dose curve at least 0.9, where 1 is the maximum;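 also: activators score as hits since higher reporter transcript over DMSO is fitted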); settings: HepG2 Attagene TRANS GR reporter, mRNA transcription
Method in brief: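 HepG2 transient transfection, multiple reporter units, GAL4-UAS under NR-GAL4 chimera control. 24 h treatment. Reporter mRNA by RT-PCR/CE fluorescence, DMSO as negative control.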

[15] = biological target: Hepatocyte nuclear factor 4-alpha (Homo sapiens) (UniProt P41235); assay: ATG_HNF4a_TRANS: Attagene TRANS-FACTORIAL HepG2 Assay for human Hepatocyte Nuclear Factor 4 alpha (HNF4a) (AID 2282982; active = hit-call score of the fitted dose curve at least 0.9, where 1 is the maximum); settings: HepG2 HNF4a transactivation reporter, mRNA readout
Method in brief: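 Readout is fluorescent reporter-transcript fragments resolved by capillary electrophoresis after RT-PCR from HepG2 cells dosed for 24 h. Cells carried transfected GAL4-UAS reporter constructs measuring exogenous NR-GAL4 chimera activity; DMSO served as baseline.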

[16] = ATG_M_06_TRANS: Attagene TRANS-FACTORIAL HepG2 Assay for M06 Transcription Factor (Internal Marker) (AID 2282983; active = hit-call score of the fitted dose curve at least 0.9, where 1 is the maximum;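 also: reporter transcript level by RT-PCR then capillary electrophoresis fluorescence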); settings: HepG2 Attagene TRANS M06 internal marker reporter
Method in brief: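 HepG2 cells transiently transfected with multiplexed GAL4-UAS reporter transcription units; after 24 h compound exposure, reporter mRNA measured by RT-PCR, FAM-labelled primer extension, HpaI digestion and capillary electrophoresis. Gain-of-signal fitted versus DMSO baseline; background control readout.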

[17] = biological target: Bile acid receptor (Homo sapiens) (UniProt Q96RI1); assay: ATG_FXR_TRANS: Attagene TRANS-FACTORIAL HepG2 Assay for Farnesoid X Receptor (FXR) (AID 2282979; active = hit-call score of the fitted dose curve at least 0.9, where 1 is the maximum;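 also: hits raise reporter mRNA above DMSO so AC50 marks FXR activation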); settings: HepG2 Attagene TRANS FXR-GAL4 reporter transcription
Method in brief: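 HepG2 cells transiently transfected with reporter constructs in which a chimeric FXR-GAL4 protein drives a GAL4-UAS reporter; 24 h compound exposure. Reporter mRNA measured by RT-PCR, FAM labelling, HpaI digestion and capillary electrophoresis; gain-of-signal versus DMSO.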

[18] = BSK_3C_TissueFactor: BioMAP Diversity Plus: 3C Assay for Tissue Factor Biomarker Activity (AID 2282997); settings: BioMAP 3C HUVEC, tissue factor biomarker readout; actives raise or lower the signal
Method in brief: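 Primary human umbilical vein endothelial cells in the 3C system were exposed to test chemical for 24 h, then Tissue Factor measured by ELISA. Activity was fitted bidirectionally against DMSO as negative control and baseline.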

[19] = BSK_3C_VCAM1: BioMAP Diversity Plus: 3C Assay for Vascular cell adhesion molecule 1 (VCAM1) Biomarker Activity (AID 2282999); settings: BioMAP 3C HUVEC, VCAM1 ELISA, cytokine-stimulated; actives raise or lower the signal
Method in brief: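 Endothelial cells from human umbilical vein are treated with test chemical. At 24 h, VCAM-1 is measured by ELISA, and responses in either direction are fitted relative to DMSO.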

Measured: AC50

Oxysterols receptor LXR-beta (Homo sapiens), sequence (P55055 whole entry, looked up, the tested form may be a part): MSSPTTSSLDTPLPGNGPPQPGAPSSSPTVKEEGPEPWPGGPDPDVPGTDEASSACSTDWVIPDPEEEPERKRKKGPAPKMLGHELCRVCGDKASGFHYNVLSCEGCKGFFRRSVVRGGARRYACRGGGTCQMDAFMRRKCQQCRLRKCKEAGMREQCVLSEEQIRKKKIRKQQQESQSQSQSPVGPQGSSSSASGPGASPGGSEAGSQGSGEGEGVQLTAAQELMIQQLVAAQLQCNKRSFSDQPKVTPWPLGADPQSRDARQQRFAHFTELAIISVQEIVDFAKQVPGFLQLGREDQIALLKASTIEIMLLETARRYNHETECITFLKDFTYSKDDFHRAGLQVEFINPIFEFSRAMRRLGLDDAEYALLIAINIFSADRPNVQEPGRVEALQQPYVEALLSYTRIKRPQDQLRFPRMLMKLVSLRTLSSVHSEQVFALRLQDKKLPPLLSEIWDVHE
Transcriptional activator Myb (Homo sapiens), sequence (P10242 whole entry, looked up): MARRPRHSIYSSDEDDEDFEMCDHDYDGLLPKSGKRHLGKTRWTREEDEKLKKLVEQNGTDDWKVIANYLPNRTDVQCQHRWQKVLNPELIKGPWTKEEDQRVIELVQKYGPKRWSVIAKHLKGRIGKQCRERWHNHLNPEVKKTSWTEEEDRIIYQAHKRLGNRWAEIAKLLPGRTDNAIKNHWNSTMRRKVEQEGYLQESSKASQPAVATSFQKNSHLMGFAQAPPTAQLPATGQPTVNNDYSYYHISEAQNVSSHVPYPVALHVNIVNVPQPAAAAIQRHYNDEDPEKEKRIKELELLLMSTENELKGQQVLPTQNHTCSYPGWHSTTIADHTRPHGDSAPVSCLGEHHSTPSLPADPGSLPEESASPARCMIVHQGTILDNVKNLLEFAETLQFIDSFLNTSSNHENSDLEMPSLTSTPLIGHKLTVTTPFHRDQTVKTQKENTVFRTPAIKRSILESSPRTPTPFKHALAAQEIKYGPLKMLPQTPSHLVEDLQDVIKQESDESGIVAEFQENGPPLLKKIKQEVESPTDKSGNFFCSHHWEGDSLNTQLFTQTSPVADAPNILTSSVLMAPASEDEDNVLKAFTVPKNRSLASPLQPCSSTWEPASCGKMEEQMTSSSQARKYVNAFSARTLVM
Nuclear respiratory factor 1 (Homo sapiens), sequence (Q16656 whole entry, looked up): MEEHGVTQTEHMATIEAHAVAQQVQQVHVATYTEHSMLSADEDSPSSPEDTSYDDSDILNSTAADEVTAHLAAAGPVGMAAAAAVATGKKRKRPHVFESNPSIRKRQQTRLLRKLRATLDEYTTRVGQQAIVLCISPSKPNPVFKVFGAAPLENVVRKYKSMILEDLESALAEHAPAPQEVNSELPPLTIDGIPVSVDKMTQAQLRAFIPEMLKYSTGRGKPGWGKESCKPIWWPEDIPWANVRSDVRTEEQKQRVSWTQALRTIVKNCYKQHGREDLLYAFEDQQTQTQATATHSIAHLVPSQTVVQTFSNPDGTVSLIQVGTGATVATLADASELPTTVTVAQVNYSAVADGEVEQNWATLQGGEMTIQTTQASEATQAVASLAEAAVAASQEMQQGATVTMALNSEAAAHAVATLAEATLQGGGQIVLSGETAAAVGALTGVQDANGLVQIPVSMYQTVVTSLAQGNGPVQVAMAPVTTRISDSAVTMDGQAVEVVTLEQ
Bile acid receptor (Homo sapiens), sequence (Q96RI1 whole entry, looked up, the tested form may be a part): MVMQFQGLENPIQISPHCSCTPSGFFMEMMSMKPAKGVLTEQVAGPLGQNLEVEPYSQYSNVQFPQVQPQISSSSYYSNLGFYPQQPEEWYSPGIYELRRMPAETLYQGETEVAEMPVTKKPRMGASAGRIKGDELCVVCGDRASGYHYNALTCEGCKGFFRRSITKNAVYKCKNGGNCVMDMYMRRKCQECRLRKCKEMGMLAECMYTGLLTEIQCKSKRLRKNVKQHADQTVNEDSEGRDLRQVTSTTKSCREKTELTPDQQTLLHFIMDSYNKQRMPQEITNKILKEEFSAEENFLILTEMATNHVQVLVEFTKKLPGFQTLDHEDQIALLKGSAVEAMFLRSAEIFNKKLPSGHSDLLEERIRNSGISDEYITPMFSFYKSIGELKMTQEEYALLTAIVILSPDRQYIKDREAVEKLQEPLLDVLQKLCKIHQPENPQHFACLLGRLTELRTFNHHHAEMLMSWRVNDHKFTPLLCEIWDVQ
Cellular tumor antigen p53 (Homo sapiens), sequence (P04637 whole entry, looked up): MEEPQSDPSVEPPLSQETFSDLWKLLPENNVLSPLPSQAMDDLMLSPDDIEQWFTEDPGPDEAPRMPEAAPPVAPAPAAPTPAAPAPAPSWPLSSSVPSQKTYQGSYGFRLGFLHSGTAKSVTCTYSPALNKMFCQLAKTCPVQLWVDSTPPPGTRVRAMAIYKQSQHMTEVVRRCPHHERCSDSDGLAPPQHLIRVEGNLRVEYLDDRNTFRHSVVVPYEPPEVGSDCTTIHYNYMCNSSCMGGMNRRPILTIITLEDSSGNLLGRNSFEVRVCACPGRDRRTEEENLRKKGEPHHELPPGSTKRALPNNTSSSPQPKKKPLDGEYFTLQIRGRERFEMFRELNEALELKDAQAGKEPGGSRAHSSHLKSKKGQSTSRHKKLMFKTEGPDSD
Myc proto-oncogene protein (Homo sapiens), sequence (P01106 whole entry, looked up): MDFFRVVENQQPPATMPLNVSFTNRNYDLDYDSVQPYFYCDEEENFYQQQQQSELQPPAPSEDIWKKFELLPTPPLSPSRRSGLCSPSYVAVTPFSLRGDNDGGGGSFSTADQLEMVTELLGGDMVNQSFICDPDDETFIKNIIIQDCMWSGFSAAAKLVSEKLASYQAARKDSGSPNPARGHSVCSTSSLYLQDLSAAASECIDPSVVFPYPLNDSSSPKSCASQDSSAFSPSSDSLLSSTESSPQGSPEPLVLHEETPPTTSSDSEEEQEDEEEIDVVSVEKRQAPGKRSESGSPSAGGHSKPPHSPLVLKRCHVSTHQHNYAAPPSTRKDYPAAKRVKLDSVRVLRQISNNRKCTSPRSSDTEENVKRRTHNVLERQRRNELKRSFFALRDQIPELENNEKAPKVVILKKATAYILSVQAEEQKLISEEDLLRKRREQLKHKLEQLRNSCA
Oxysterols receptor LXR-alpha (Homo sapiens), sequence (Q13133 whole entry, looked up, the tested form may be a part): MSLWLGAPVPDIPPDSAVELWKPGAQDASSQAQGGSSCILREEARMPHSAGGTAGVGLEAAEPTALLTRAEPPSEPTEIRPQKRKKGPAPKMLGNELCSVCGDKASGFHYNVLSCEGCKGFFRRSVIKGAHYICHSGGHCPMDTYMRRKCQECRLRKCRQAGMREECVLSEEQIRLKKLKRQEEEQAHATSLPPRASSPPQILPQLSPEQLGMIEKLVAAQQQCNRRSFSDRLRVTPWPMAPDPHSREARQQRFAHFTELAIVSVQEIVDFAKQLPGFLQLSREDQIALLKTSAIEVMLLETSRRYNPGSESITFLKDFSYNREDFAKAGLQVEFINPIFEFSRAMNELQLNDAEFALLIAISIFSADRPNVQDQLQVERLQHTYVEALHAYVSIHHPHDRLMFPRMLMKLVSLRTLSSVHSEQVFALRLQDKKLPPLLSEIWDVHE
Hepatocyte nuclear factor 4-alpha (Homo sapiens), sequence (P41235 whole entry, looked up, the tested form may be a part): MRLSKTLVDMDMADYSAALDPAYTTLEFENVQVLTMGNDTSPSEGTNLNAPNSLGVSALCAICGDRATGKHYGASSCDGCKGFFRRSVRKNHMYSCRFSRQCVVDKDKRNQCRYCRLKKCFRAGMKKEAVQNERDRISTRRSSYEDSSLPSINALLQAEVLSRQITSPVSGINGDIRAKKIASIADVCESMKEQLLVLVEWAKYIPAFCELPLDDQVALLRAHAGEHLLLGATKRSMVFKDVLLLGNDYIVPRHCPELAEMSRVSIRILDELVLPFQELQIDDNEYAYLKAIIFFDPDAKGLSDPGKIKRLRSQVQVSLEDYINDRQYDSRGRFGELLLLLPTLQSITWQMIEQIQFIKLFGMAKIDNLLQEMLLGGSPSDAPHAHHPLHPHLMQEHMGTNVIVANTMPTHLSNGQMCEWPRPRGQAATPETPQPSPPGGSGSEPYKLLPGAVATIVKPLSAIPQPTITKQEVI
Estrogen-related receptor gamma (Homo sapiens), sequence (P62508 whole entry, looked up, the tested form may be a part): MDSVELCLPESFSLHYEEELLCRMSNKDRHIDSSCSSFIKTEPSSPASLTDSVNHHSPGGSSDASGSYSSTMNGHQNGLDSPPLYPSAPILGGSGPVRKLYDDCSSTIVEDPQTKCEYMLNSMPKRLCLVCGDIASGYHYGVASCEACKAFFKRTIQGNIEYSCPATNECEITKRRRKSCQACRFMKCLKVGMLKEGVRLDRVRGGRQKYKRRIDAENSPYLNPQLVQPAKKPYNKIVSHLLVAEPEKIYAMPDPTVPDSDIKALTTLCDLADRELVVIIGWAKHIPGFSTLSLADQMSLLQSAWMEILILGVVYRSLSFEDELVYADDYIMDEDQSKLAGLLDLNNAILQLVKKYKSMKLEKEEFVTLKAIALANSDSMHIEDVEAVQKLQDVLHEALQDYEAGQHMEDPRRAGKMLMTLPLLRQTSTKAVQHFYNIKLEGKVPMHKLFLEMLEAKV
Nuclear receptor subfamily 4 group A member 2 (Homo sapiens), sequence (P43354 whole entry, looked up, the tested form may be a part): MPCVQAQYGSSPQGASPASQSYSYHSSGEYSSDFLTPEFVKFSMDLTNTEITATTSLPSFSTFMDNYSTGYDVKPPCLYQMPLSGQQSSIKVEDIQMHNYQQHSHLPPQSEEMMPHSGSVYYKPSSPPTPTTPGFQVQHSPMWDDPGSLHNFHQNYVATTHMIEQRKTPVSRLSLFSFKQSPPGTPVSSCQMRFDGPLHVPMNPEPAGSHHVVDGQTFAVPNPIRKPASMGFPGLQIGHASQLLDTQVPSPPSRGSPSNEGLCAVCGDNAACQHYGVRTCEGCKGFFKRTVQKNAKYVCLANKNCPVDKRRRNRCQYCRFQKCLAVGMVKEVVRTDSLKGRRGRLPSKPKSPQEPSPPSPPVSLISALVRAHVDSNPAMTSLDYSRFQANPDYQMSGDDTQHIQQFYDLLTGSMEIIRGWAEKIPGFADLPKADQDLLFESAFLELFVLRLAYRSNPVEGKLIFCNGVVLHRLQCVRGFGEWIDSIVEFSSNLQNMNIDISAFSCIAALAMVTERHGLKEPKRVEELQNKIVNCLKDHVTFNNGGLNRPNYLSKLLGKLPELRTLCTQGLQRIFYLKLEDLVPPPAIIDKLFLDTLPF

CCCCCCCC(=O)N(C)C
not listed: [12] | [13] | [14] | [15] | [16] | [17] | [18] | [19]
inactive: all other assays above

C1COCO1
inactive: [1] | [3] | [4] | [6] | [12] | [7] | [8] | [13] | [9] | [10]

O=C(O)CS
not listed: [2] | [3] | [4] | [10] | [11] | [17] | [18] | [19]
inactive: all other assays above

O=C(O)c1ccc(C(=O)O)c(C(=O)O)c1
not listed: [3] | [10] | [11] | [15] | [16] | [17] | [18] | [19]
inactive: all other assays above

CCCCC1CCCCC(=O)O1 (centres undefined)
not listed: [2] | [4] | [5] | [12] | [17] | [18] | [19]
inactive: all other assays above

CN(C)c1ccc(C=O)cc1
not listed: [2] | [5] | [16] | [18] | [19]
inactive: all other assays above

Brc1cc(Br)cc(Br)c1
not listed: [2] | [18] | [19]
inactive: all other assays above

Cc1cc(O)c(C)c(C)c1O
active: [13] 50.7 µM | [9] 18.8 µM
not listed: [3] | [14] | [15] | [16] | [17] | [18] | [19]
inactive: all other assays above

C[C@]12CC[C@@H]3c4ccc(O)cc4CC[C@H]3[C@@H]1CC[C@@H]2O
inactive: [1] | [14] | [2] | [3] | [15] | [16] | [4] | [5] | [6] | [12] | [7] | [8] | [9] | [10] | [19]
active: [7] 146 µM | [18] 20 µM

CCCCCCCCCO
inactive: [1] | [14] | [17] | [2] | [3] | [4] | [6] | [8] | [10] | [11]
